Consider 29 sequences from the OligoGym collection.
Further: reference of the scale not given here.

One test addresses APLNR. Kind of test: pooled miR-30 sensor sort-seq; sequence = guide strand. The following applies: shRNA.
Consider TTGACGAAGATGAGGTAGCTGC, for which the sensor-assay potency score (higher = more potent) was -0.686. Still for that read-out and setting: then TGGAGCACTAATTATCTGCTGA, with -0.596; and TAGCTGGCTGACTTCTCCCCAC, with -0.754; and TTTTACTGCGTCCAGACTCAGG, with -1.25. For the sequence AAACACGGTCCAGAGCACCAGA, the sensor-assay potency score (higher = more potent) is -0.76. On to AGTCTGTGTACTCACACTCAGA, for which the sensor-assay potency score (higher = more potent) is -2.07.

Regarding TATCTGCTGACACACAGCCCAC, the sensor-assay potency score (higher = more potent) was -1.74.

As to AAGTACAACACACACAGACAAG, the sensor-assay potency score (higher = more potent) is -1.41.

The target of a further test is APOA1. The test is described as above. The following applies: shRNA.
For TAGGTTTAGCTGTTTTCCCAAG, the sensor-assay potency score (higher = more potent) is -1.2.

The sequence TAGAGCTCCATCTCCTCCTGCC yielded a sensor-assay potency score (higher = more potent) of 0.375. Turning to TTGCAGCTCGTGCAGCTTCTGG, the sensor-assay potency score (higher = more potent) is -1.14. Turning to TTCTTCTGGAAGTCGTCCAGGT, the sensor-assay potency score (higher = more potent) is -0.431. Still for that read-out and setting: the same measure for TTGGAGCTCTGCGCGCAGCGGC: -1.17; for TTTAGCTGTTTTCCCAAGGCGG: -0.584; for TGGGACACATAGTCTCTGCCGC: -0.692. Turning to TCTTGCTGCCAGAAATGCCGAG, the sensor-assay potency score (higher = more potent) is -0.701. TCGCGCAGCTTGCTGAAGGTGG: the sensor-assay potency score (higher = more potent) is -0.684.

Turning to AACTGGGACACATAGTCTCTGC, the sensor-assay potency score (higher = more potent) was -0.955. As for TTAGCTGTTTTCCCAAGGCGGA, the sensor-assay potency score (higher = more potent) was -1.3.

Regarding TACTCGGCCAGTCTGGCGCCGC, the sensor-assay potency score (higher = more potent) was -0.96. In the case of TTTGAGCACATCCACGTACACA, the sensor-assay potency score (higher = more potent) was -1.01. TTGTCAAGGAGCTTTAGGTTTA: the sensor-assay potency score (higher = more potent) was -0.808. Same read-out and setting: the same measure for TTGAGCACATCCACGTACACAG: -0.115.

Turning to TTCTCTTGCAGCTCGTGCAGCT, the sensor-assay potency score (higher = more potent) is -0.213. Turning to TGTCTTTGAGCACATCCACGTA, the sensor-assay potency score (higher = more potent) is -1.2. On to TCAGCTTCTCTTGCAGCTCGTG, for which the sensor-assay potency score (higher = more potent) is -1.07.

As to TTAGGTTTAGCTGTTTTCCCAA, the sensor-assay potency score (higher = more potent) was determined as 0.243. Consider TAGCTGTTTTCCCAAGGCGGAG, for which the sensor-assay potency score (higher = more potent) is -1.51. With TTGGCCTTCTCGCTGAGCGTGC, the sensor-assay potency score (higher = more potent) was -0.4.
